Data as given in PubChem BioAssay (NCATS).
Inconclusive results are not listed. Where a call stands in place of a potency, no number is given. Calls of active or inactive are those of the source. Calls follow the shape of the dose curve; as a rule, active = well fitted inhibition curve with a large enough effect; inconclusive = small, poorly fitted or top-dose-only effect; inactive = flat fitted curve, though single readings scatter.

Assay: P-glycoprotein substrates identified in KB-8-5-11 adenocarcinoma cell line, qHTS therapeutic library screen (AID 1346987); also: nearly all actives have a fitted effect of over 65% in size
Conditions: KB-8-5-11 (P-gp overexpressing) viability, CellTiter-Glo, 72 h; series mostly up to 44.5 µM
Outline: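 In this qHTS, P-gp-rich KB-8-5-11 cells received library compounds across a concentration range. Viability was quantified by luminescence after 72 h at 37 degree C.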

Structure (SMILES)	Potency	activity change, negative = cytotoxicity
CSC(=O)OCC1=C[C@@H]2OC(=O)C3=CO[C@@H](O[C@@H]4O[C@H](CO)[C@@H](O)[C@H](O)[C@H]4O)[C@H]1[C@@H]32	inactive	
COc1c2ccoc2nc2c(OC)c(O[C@@H]3O[C@@H](C)[C@H](O)[C@@H](O[C@@H]4O[C@H](CO)[C@@H](O)[C@H](O)[C@H]4O)[C@H]3OC(C)=O)ccc12	inactive	
OC[C@H]1O[C@@H](OCCc2ccccc2)[C@H](O)[C@@H](O)[C@@H]1O	inactive	
CCC(C)C(N)C(=O)NCCN1CCOCC1 (stereo not drawn)	inactive	
CC[C@H]1OC(=O)[C@H](C)[C@@H](O[C@H]2C[C@@](C)(OC)[C@@H](O)[C@H](C)O2)C(C)[C@@H](O[C@@H]2O[C@H](C)C[C@H](N(C)C)[C@H]2O)[C@](C)(O)C[C@@H](C)CN(C)[C@H](C)[C@@H](O)[C@]1(C)O (stereo partly drawn)	inactive	
C/C=C(\C)C(=O)OC[C@H]1O[C@@H](O[C@H]2[C@@H](O[C@H]3O[C@H](COC(=O)/C(C)=C/C)[C@@H](O)[C@H](O)[C@H]3O[C@@H]3O[C@H](COC(=O)/C(C)=C/C)[C@@H](O)[C@H](OC(=O)/C(C)=C/C)[C@H]3O)O[C@H](COC(=O)/C(C)=C/C)[C@@H](O)[C@@H]2O)[C@H](O)[C@@H](O)[C@@H]1O		0.351% [at 9.29 µM] (inactive)
CC1=CC(=O)CC(C)(C)C1CO[C@@H]1O[C@H](CO)[C@@H](O)[C@H](O)[C@H]1O (stereo partly drawn)	inactive	
NC1Nc2ccccc2C1(N)CC1NC(=O)C(Cc2ccccc2)NC(=O)C(Cc2ccccc2)NC1=O (stereo not drawn)	inactive	
Cc1ncc(NC(=O)c2ccc(CN3CCN(C)CC3)c(C(F)(F)F)c2)cc1Nc1nccc(-c2cccnc2)n1	inactive	
COc1ccc(C2C(C(=O)O)C(C(=O)O)C2c2ccc(OC)cc2O[C@@H]2O[C@H](CO)[C@@H](O)[C@H](O)[C@H]2O)c(O[C@@H]2O[C@H](CO)[C@@H](O)[C@H](O)[C@H]2O)c1 (stereo partly drawn)	inactive	
CCN=C1N[C@@H]2[C@@H](O)[C@H](O)[C@@H](CO)O[C@@H]2S1	inactive	
Cc1ccc(Nc2nnc(-c3ccc([N+](=O)[O-])cc3)o2)cc1Cl	inactive	
C=CC(C)(O)CC/C=C(\C)COC1O[C@H](CO)[C@@H](O)[C@H](O)[C@H]1O (stereo partly drawn)	inactive	
COc1cc(CO)ccc1O[C@@H]1O[C@H](CO)[C@@H](O)[C@H](O)[C@H]1O	inactive	
CC1(C)C2CCC1(C)C(OC(=O)C(O)(CC(=O)O)CC(=O)O)C2 (stereo not drawn)	inactive	
COc1c2c(c(C)c3c1C(=O)OC3)OC1(C)CC(O)C34OC(O)(CCC3(C)C1C2)OC4(C)C (stereo not drawn)	inactive	
C=CCc1cc(OC)c(OC(C)C(O)c2ccc(O)c(OC)c2)c(OC)c1 (stereo not drawn)	inactive	
CC(C)c1ccc2c(c1)CCC1[C@](C)(C(=O)O)CCC[C@]21C (stereo partly drawn)	inactive	
